# Test results: the supplement of paper PMC8728848
# Shown is part of a subset that was picked to be rich in the strongest signals.
# B1: Malectin (Xenopus laevis), Q6INX3 (protein)
# chain: SGLADKVIWAVNAGGESHVDVHGIHYRKDPLEGRVGRASDYGMKLPILRSNPEDQVLYQTERYNEDSFGYDIPIKEEGEYVLVLKFAEVYFAQSQQKVFDVRVNGHTVVKDLDIFDRVGHSTAHDEIIPISIKKGKLSVQGEVSTFTGKLSVEFVKGYYDNPKVCALFIMKGTADDVPMLQPHPGLE
# Assays:
# Experiment in all cases: glycan array binding signal (z-score within array); higher = stronger binding
# Conditions in all cases: glycan notation: IUPAC condensed, linker removed
# [1] = biological target: Ara(a1-5)Ara(a1-5)Ara(a1-5)Ara(a1-5)Ara(a1-5)Ara
# How it was run: (§1)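 Negative Z-scores can be read as non-binding. The Z-score is calculated within each array and then averaged across arrays of one protein sequence at different concentrations or buffers and across linkers. Arrays, 3228 in all, were curated from the Consortium for Functional Glycomics database and kept only where the protein sequence was available.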
# [2] = biological target: Fuc(a1-2)Gal(b1-3)GlcNAc(b1-3)Gal(b1-4)Glc
# How it was run: as §1
# [3] = biological target: Gal(b1-3)GlcNAc(b1-3)[Gal(b1-4)GlcNAc(b1-6)]Gal(b1-4)Glc
# How it was run: as §1
# [4] = biological target: Gal(b1-4)GlcNAc(b1-3)[Gal(b1-4)GlcNAc(b1-6)]Gal(b1-4)GlcNAc(b1-3)[Gal(b1-4)GlcNAc(b1-6)]Gal(b1-4)GlcNAc(b1-3)[Gal(b1-4)GlcNAc(b1-6)]Gal(b1-4)GlcNAc(b1-3)[Gal(b1-4)GlcNAc(b1-6)]Gal(b1-4)GlcNAc(b1-3)Gal(b1-4)Glc
# How it was run: as §1
# [5] = biological target: Gal3S(b1-3)[Fuc(a1-4)]GlcNAc(b1-3)Gal(b1-4)Glc
# How it was run: as §1
# [6] = biological target: Gal3S(b1-4)GlcNAc(b1-3)Gal
# How it was run: as §1
# [7] = biological target: Glc(a1-2)Glc(a1-3)Glc(a1-3)Man(a1-2)Man(a1-2)Man(a1-3)[Man(a1-3)[Man(a1-6)]Man(a1-6)]Man(b1-4)GlcNAc
# How it was run: as §1
# Glc(a1-3)Glc = biological target: Glc(a1-3)Glc
# How it was run: as §1
# [8] = biological target: Glc(a1-3)Glc(a1-3)Man(a1-2)Man(a1-2)Man(a1-3)[Man(a1-3)[Man(a1-6)]Man(a1-6)]Man(b1-4)GlcNAc
# How it was run: as §1
# [9] = biological target: Glc(a1-3)Man(a1-2)Man(a1-2)Man(a1-3)[Man(a1-2)Man(a1-3)[Man(a1-2)Man(a1-6)]Man(a1-6)]Man(b1-4)GlcNAc(b1-4)GlcNAc
# How it was run: as §1
# Glc(a1-6)Glc = biological target: Glc(a1-6)Glc
# How it was run: as §1
# [10] = biological target: Glc(a1-6)Glc(a1-6)Glc(a1-6)Glc
# How it was run: as §1
# [11] = biological target: Glc(a1-6)Glc(a1-6)Glc(a1-6)Glc(a1-6)Glc
# How it was run: as §1
# [12] = biological target: Glc(a1-6)Glc(a1-6)Glc(a1-6)Glc(a1-6)Glc(a1-6)Glc
# How it was run: as §1
# [13] = biological target: Glc(b1-4)Glc(b1-4)Glc(b1-4)Glc(b1-4)Glc(b1-4)Glc
# How it was run: as §1
# GlcA3S(b1-3)Gal = biological target: GlcA3S(b1-3)Gal
# How it was run: as §1
# [14] = biological target: GlcNAc(b1-3)[GlcNAc(b1-6)]Gal(b1-4)GlcNAc(b1-3)[GlcNAc(b1-6)]Gal(b1-4)GlcNAc(b1-3)Gal(b1-4)Glc
# How it was run: as §1
# [15] = biological target: HexA(a1-3)GalNAc6S(b1-4)GlcA(b1-3)GalNAc6S
# How it was run: as §1
# Man(a1-2)Man = biological target: Man(a1-2)Man
# How it was run: as §1
# [16] = biological target: Man(a1-3)[Man(a1-6)]Man(b1-4)GlcNAc(b1-4)GlcNAc
# How it was run: as §1
# Man(b1-4)GlcNAc = biological target: Man(b1-4)GlcNAc
# How it was run: as §1
# [17] = biological target: Man6P(a1-3)Man(a1-3)Man(a1-3)Man(a1-2)Man
# How it was run: as §1
# [18] = biological target: Neu5Ac(a2-3)Gal(b1-3)GalNAc(b1-4)[Neu5Ac(a2-3)]Gal(b1-4)Glc
# How it was run: as §1
# [19] = biological target: Neu5Ac(a2-3)Gal(b1-3)[Fuc(a1-4)]GlcNAc
# How it was run: as §1
# [20] = biological target: Neu5Ac(a2-3)Gal(b1-3)[Fuc(a1-4)]GlcNAc(b1-3)Gal(b1-4)Glc
# How it was run: as §1
# Neu5Ac(a2-8)Neu5Ac = biological target: Neu5Ac(a2-8)Neu5Ac
# How it was run: as §1
# [21] = biological target: Neu5Ac9Ac(a2-6)Gal(b1-4)GlcNAc
# How it was run: as §1
binder,measurement,setting,value
B1,glycan array binding signal (z-score),[1],-0.069
same,glycan array binding signal (z-score),[2],-0.068
same,glycan array binding signal (z-score),[3],-0.075
same,glycan array binding signal (z-score),[4],-0.066
same,glycan array binding signal (z-score),[5],-0.076
same,glycan array binding signal (z-score),[6],-0.076
same,glycan array binding signal (z-score),[7],0.052
same,glycan array binding signal (z-score),Glc(a1-3)Glc,0.041
same,glycan array binding signal (z-score),[8],8.46
same,glycan array binding signal (z-score),[9],-0.171
same,glycan array binding signal (z-score),Glc(a1-6)Glc,-0.214
same,glycan array binding signal (z-score),[10],0.133
same,glycan array binding signal (z-score),[11],0.876
same,glycan array binding signal (z-score),[12],1.32
same,glycan array binding signal (z-score),[13],-0.198
same,glycan array binding signal (z-score),GlcA3S(b1-3)Gal,-0.074
same,glycan array binding signal (z-score),[14],-0.076
same,glycan array binding signal (z-score),[15],-0.074
same,glycan array binding signal (z-score),Man(a1-2)Man,-0.076
same,glycan array binding signal (z-score),[16],-0.072
same,glycan array binding signal (z-score),Man(b1-4)GlcNAc,-0.075
same,glycan array binding signal (z-score),[17],-0.075
same,glycan array binding signal (z-score),[18],-0.076
same,glycan array binding signal (z-score),[19],-0.076
same,glycan array binding signal (z-score),[20],-0.076
same,glycan array binding signal (z-score),Neu5Ac(a2-8)Neu5Ac,-0.073
same,glycan array binding signal (z-score),[21],-0.073
